We go through 15 compounds from PubChem BioAssay (EPA / NIEHS).

Active and inactive are the calls of the source. The calls were made as follows: active = hit-call score of the fitted dose curve at least 0.9, where 1 is the maximum; inactive = score below 0.9.

What all share (details): mRNA level, 48 h; actives raise or lower the signal
Read-out in experiment [1]: Pro-epidermal growth factor (Homo sapiens) (UniProt P01133)
The experiment is described as follows: LTEA_HepaRG_EGF: Life Technologies and Expression Analysis (LTEA) Assay for Epidermal growth factor (EGF) using HepaRG (AID 2283489). The method, boiled down: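 EGF expression changes in human HepaRG cells are scored by bidirectional fitting relative to 0.5% DMSO controls. Chemicals are tested at eight half-log concentrations up to 100 uM for 48 h in serum-free induction medium.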

Read-out in experiment [2]: Early growth response protein 1 (EGR1) transcription factor, EGR1 (gene 1958)
The experiment in a line: LTEA_HepaRG_EGR1: Life Technologies and Expression Analysis (LTEA) Assay for Early growth response protein 1 (EGR1) transcription factor using HepaRG (AID 2283490). The method, boiled down:
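HepaRG, 48 h exposure, 8-pt half-log series from 100 uM, 0.5% DMSO vehicle; EGR1 transcript by TaqMan qRT-PCR (Fluidigm array), housekeeping-normalized; bidirectional fit relative to DMSO baseline.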

Read-out in experiment [3]: Ezrin (EZR), EZR (gene 7430)
The experiment in a line: LTEA_HepaRG_EZR: Life Technologies and Expression Analysis (LTEA) Assay for Ezrin (EZR) using HepaRG (AID 2283491). In a few lines:
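Differentiated human HepaRG cells, 48 h after plating, were exposed in serum-free induction medium for 48 hours to eight half-log concentrations up to 100 uM in 0.5% DMSO. EZR mRNA was measured by TaqMan qRT-PCR, normalized to ACTB, GAPDH and POLR2A, and fitted bidirectionally against DMSO.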

Read-out in experiment [4]: Cytochrome P450 3A7 (Homo sapiens) (UniProt P24462)
The experiment is described as follows: LTEA_HepaRG_CYP3A7: Life Technologies and Expression Analysis (LTEA) Assay for CYP3A7 using HepaRG (AID 2283492). The method, boiled down: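 Cells were thawed, plated, cultured 48 h, then treated for a further 48 h with chemicals (eight-point half-log series from 100 uM, 0.5% DMSO). RNA was isolated and CYP3A7 expression quantified by qRT-PCR normalised to ACTB, GAPDH and POLR2A.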

Read-out in experiment [5]: CYP3A5 (gene 1577)
The experiment is described as follows: LTEA_HepaRG_CYP3A5: Life Technologies and Expression Analysis (LTEA) Assay for CYP3A5 using HepaRG (AID 2283493). In a few lines: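 Readout was CYP3A5 mRNA by qRT-PCR. HepaRG cultures were exposed for 48 h in serum-free induction medium to chemicals at up to 100 uM, and responses were fitted in both directions relative to DMSO vehicle.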

Read-out in experiment [6]: Fatty Acid-Binding Protein 1 (FABP1), FABP1 (gene 2168)
The experiment is described as follows: LTEA_HepaRG_FABP1: Life Technologies and Expression Analysis (LTEA) Assay for Fatty Acid-Binding Protein 1 (FABP1) using HepaRG (AID 2283494). The method, boiled down: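 qRT-PCR readout of FABP1 transcript (normalized to three housekeeping genes) after 48 h chemical exposure of HepaRG cells; eight concentrations, half-log steps, max 100 uM, 0.5% DMSO vehicle; gain or loss fitted relative to DMSO baseline.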

Read-out in experiment [7]: Cytochrome P450 4A22 (Homo sapiens) (UniProt Q5TCH4)
The experiment is described as follows: LTEA_HepaRG_CYP4A22: Life Technologies and Expression Analysis (LTEA) Assay for Cytochrome P450 4A22 (CYP4A22) using HepaRG (AID 2283495). The method, boiled down:
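Cryopreserved HepaRG cells, plated and cultured 48 h, then switched to serum-free induction medium and treated 48 h (duplicates, up to 100 uM, half-log steps, 0.5% DMSO). Expression change of CYP4A22 was fitted bidirectionally against vehicle.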

Read-out in experiment [8]: Glutathione S-Transferase (GSTA2), GSTA2 (gene 2939)
The experiment is described as follows: LTEA_HepaRG_GSTA2: Life Technologies and Expression Analysis (LTEA) Assay for Glutathione S-Transferase (GSTA2) using HepaRG (AID 2283497). The method, boiled down:
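qRT-PCR readout of GSTA2 transcript, normalized to three housekeeping genes, fitted bidirectionally against 0.5% DMSO baseline. Differentiated HepaRG cells received compound for 48 h at 8 concentrations (top 100 uM, half-log steps).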

Read-out in experiment [9]: Glutamate-cysteine ligase catalytic (GCLC), GCLC (gene 2729)
The experiment is described as follows: LTEA_HepaRG_GCLC: Life Technologies and Expression Analysis (LTEA) Assay for Glutamate-cysteine ligase catalytic (GCLC) using HepaRG (AID 2283498). The method, boiled down: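 HepaRG, 48 h exposure, 8-pt half-log series from 100 uM, 0.5% DMSO vehicle; TaqMan qRT-PCR for GCLC mRNA, housekeeping-normalized; bidirectional curve fit vs DMSO baseline.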

Read-out in experiment [10]: Cytochrome P450 7A1 (Homo sapiens) (UniProt P22680)
The experiment in a line: LTEA_HepaRG_CYP7A1: Life Technologies and Expression Analysis (LTEA) Assay for Cytochrome P450 7A1 (CYP7A1) using HepaRG (AID 2283496). The method, boiled down: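 Using 0.5% DMSO as vehicle and baseline, chemicals were tested in duplicate over an 8-point range from 100 uM on HepaRG cells for 48 h; qRT-PCR signals were normalised to ACTB, GAPDH and POLR2A.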

Sequence of Cytochrome P450 3A7 (Homo sapiens) (P24462 whole entry, looked up): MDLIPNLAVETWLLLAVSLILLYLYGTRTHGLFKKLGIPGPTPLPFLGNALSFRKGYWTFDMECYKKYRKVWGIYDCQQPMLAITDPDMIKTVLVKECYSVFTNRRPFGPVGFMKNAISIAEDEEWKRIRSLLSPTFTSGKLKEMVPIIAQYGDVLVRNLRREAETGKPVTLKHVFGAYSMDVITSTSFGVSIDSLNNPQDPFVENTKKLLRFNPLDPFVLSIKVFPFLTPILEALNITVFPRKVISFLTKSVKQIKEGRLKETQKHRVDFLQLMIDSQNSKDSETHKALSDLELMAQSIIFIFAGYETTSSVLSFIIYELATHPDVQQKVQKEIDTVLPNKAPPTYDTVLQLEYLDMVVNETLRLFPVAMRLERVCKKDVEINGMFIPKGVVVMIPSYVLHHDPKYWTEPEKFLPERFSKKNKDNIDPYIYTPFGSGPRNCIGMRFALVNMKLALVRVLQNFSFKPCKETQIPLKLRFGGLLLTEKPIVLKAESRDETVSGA

Regarding `COc1ccc([N+](=O)[O-])cc1N`, the compound was classed as inactive in experiment [1], in experiment [2], in experiment [3], in experiment [4], in experiment [5] and in experiment [6]. Also, the compound was classed as inactive in [7], in experiment [8] and in experiment [9].
As a reminder, the AC50 is the midpoint of the concentration-response curve, whichever way the signal moves. For the compound `CCCCCCCCCCCCCCCS(=O)(=O)Oc1ccccc1`, the outcome in experiment [1], in [2], in [3], in [5], in experiment [6] and in experiment [7] was inactive. In addition, the compound was called inactive in experiment [10], in experiment [8] and in experiment [9]. Further, the AC50 in experiment [4] is 8.39 µM (active).
As for `CN1CCN(c2ccccc2/C=C2\SCCN(c3ccc(Cl)c(Cl)c3)C2=O)CC1`, the result in experiment [1], in experiment [4], in [5], in experiment [8] and in experiment [9] was inactive. Further, the AC50 in experiment [2] was 83 µM (active); in experiment [3], 50 µM (active); in experiment [6] it was 50 µM (active); in experiment [7] it was 15.8 µM (active).
Regarding `CN1CCC[C@H]1c1cccnc1`, the compound was called inactive in experiment [1], in experiment [2], in experiment [3], in experiment [4], in experiment [5] and in [6]. Also, the outcome in [7], in experiment [10], in [8] and in experiment [9] was inactive.
Take `CC[C@H](C)[C@@H](C(=O)O)n1sc2ccccc2c1=O`: the compound was classed as inactive in [1], in experiment [2], in experiment [3], in experiment [4], in [5] and in experiment [6]. The compound was classed as inactive in experiment [7], in experiment [10], in experiment [8] and in experiment [9].
On to `CCC(C)(C)C1CCC(O)CC1` (configuration not stated), for which the compound was classed as inactive in [1], in [2], in experiment [3], in experiment [4], in experiment [5] and in experiment [6]. Moreover, the result in [7], in experiment [10], in experiment [8] and in experiment [9] was inactive.
For `N#C[C@@H]1CC(F)(F)CN1C(=O)CNC1CC2CCC(C1)N2c1ncccn1` (some centres not stated), the compound was called inactive in [1], in experiment [2], in [3], in experiment [4], in experiment [5] and in experiment [6]. In addition, the call in experiment [7], in experiment [8] and in experiment [9] was inactive.
Regarding `O=[N+]([O-])c1ccc(O)cc1`, the result in experiment [1], in experiment [2], in experiment [3], in [4], in experiment [5] and in experiment [6] was inactive. For the same compound, the compound was classed as inactive in experiment [7], in [10], in experiment [8] and in [9].
In the case of `Cc1cc(CCN2CCN(c3nsc4ccccc34)CC2)cc2c1NC(=O)CC2(C)C`, the compound was called inactive in experiment [1], in experiment [2], in experiment [5] and in experiment [9]. Besides, the AC50 is 9.92 µM (active) in experiment [3]; 79.5 µM (active) in [4]; 69.7 µM (active) in [6]; 58.6 µM (active) in [7]; 81.9 µM (active) in [8].
Take `CCCCC(CC)COC(=O)CCCCC(=O)OCC(CC)CCCC` (configuration not stated): the outcome in experiment [1], in experiment [2], in experiment [3], in experiment [4], in experiment [5] and in [6] was inactive. In addition, the result in experiment [7], in [8] and in [9] was inactive.
`OC1CCC(C2CCCCC2)CC1` (configuration not stated): the call in experiment [1], in experiment [2], in [3], in experiment [4], in experiment [5] and in [6] was inactive. Besides, the compound was called inactive in experiment [7], in experiment [10], in experiment [8] and in [9].
For `CCCCCCCCC(=O)O`, the call in experiment [1], in experiment [2], in experiment [3], in experiment [4], in experiment [5] and in experiment [6] was inactive. Further, the compound was classed as inactive in experiment [7], in experiment [10], in [8] and in [9].
Take `Cc1cc(C)c(O)c(C)c1`: the compound was classed as inactive in experiment [1], in [2], in [3], in [5], in experiment [6] and in [7]. In addition, the compound was called inactive in [8] and in [9]. Further, in [4], the AC50 was 7.49 µM (active).
`CCCCCCCC(=O)O`: the compound was classed as inactive in experiment [1], in experiment [2], in experiment [3], in [4], in [5] and in [6]. Further, the outcome in experiment [7], in experiment [8] and in experiment [9] was inactive.
Turning to `O=C(O)Cc1cc(I)c(Oc2cc(I)c(O)c(I)c2)c(I)c1`, the AC50 is 57.3 µM (active) in experiment [1]; 51.6 µM (active) in experiment [2]; 45.4 µM (active) in experiment [4]; 26.7 µM (active) in experiment [5]; 62 µM (active) in experiment [6]; 54.5 µM (active) in experiment [7]. For the same compound, the figures for the AC50 in experiment [8] and in experiment [9] were 56.7 µM (active) and 57.9 µM (active), respectively. The compound was classed as inactive in [3].
